# Measurements taken from PubChem BioAssay (NCI).
# This is part of a sample that, as a whole, favours compounds with a hit. Of some 79,000 tested, about 15% had one in any assay. Unmarked numbers belong to inactive results. The source made the active and inactive calls. Rule as the data show it: active = growth inhibition above about 70%; inactive = the rest.
# Legend:
# [1] = NCI Yeast Anticancer Drug Screen. Data for the rad52 strain (AID 147);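 also: 0% = growth of vehicle-treated control cultures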; conditions: S. cerevisiae rad52 mutant growth inhibition, stronger effect = higher value
# Outline: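 Growth of repair-deficient yeast cells was compared between compound-treated and vehicle-treated cultures to give percent inhibition.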
# [2] = NCI Yeast Anticancer Drug Screen. Data for the wt1 strain (AID 149);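 also: 0% = growth of vehicle-treated wt1 cultures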; conditions: S. cerevisiae wt1 strain (SPY 50644) growth inhibition, stronger effect = higher value
# Outline: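 Growth inhibition read against vehicle controls after compound exposure of the wt1 yeast strain.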
# [3] = NCI Yeast Anticancer Drug Screen. Data for the rad50EPP+ strain (AID 151);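 also: 0% = growth of vehicle-treated control cultures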; conditions: S. cerevisiae rad50 mutant strain, stronger effect = higher value
# Outline: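 Measured: growth inhibition of rad50EPP+ yeast. Reference: vehicle-treated controls. Screen uses strains with defined genetic alterations in DNA damage repair or cell cycle control.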
# [4] = NCI Yeast Anticancer Drug Screen. Data for the rad50 strain (AID 155);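 also: 0% = growth of vehicle-only cultures of the same strain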; conditions: S. cerevisiae rad50 strain growth inhibition, stronger effect = higher value
# Outline: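 Readout: growth inhibition relative to vehicle-treated cultures. Compound exposure was carried out in a genetically defined yeast strain deficient in DNA damage repair.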
# [5] = NCI Yeast Anticancer Drug Screen. Data for the mec2-1 strain (AID 157); conditions: S. cerevisiae mec2-1 strain, stronger effect = higher value
# Outline: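 Compounds were applied to mec2-1 yeast cells. Their growth was then compared with that of vehicle-treated cultures to give growth inhibition.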
# [6] = NCI Yeast Anticancer Drug Screen. Data for the rad14 strain (AID 159);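 also: 0% = growth of vehicle-treated control cultures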; conditions: S. cerevisiae rad14 strain growth inhibition, stronger effect = higher value
# Outline: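 Growth inhibition vs vehicle controls; genetically altered yeast strain (DNA damage repair defect) treated with test compounds.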
# [7] = NCI Yeast Anticancer Drug Screen. Data for the sgs1 mgt1 strain (AID 161);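 also: 0% = growth of cultures given vehicle only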; conditions: S. cerevisiae sgs1 mgt1 strain, stronger effect = higher value
# Outline: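 Compounds are added to genetically altered yeast, and growth is compared with cultures given vehicle alone to give percent inhibition.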
# [8] = NCI Yeast Anticancer Drug Screen. Data for the CLN2oe strain (AID 163);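 also: 0% = growth of vehicle-only control cultures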; conditions: S. cerevisiae CLN2oe strain, stronger effect = higher value
# Outline: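 Cells of an engineered yeast line with disturbed cell-cycle regulation are treated with compound. Inhibition of growth is then calculated relative to the vehicle-treated reference.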
# [9] = NCI Yeast Anticancer Drug Screen. Data for the cln2 rad14 strain (AID 165);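 also: 0% = growth equal to vehicle treated cultures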; conditions: S. cerevisiae cln2 rad14 strain, stronger effect = higher value
# Outline: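 Strain: cln2 rad14 yeast, altered in cell cycle control and DNA damage repair. Read-out: growth inhibition vs vehicle.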
# [10] = NCI Yeast Anticancer Drug Screen. Data for the bub3 strain (AID 167); conditions: S. cerevisiae bub3 mutant strain, stronger effect = higher value
# Outline: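 Readout: yeast growth inhibition, expressed relative to vehicle-only wells. The test organism is a mutant strain from a panel with lesions in DNA repair or checkpoint genes.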
# [11] = NCI Yeast Anticancer Drug Screen. Data for the wt2 strain (AID 169);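 also: 0% = growth of vehicle-treated yeast cultures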; conditions: S. cerevisiae wt2 strain growth inhibition, stronger effect = higher value
# Outline: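 Growth of compound-treated yeast is measured and expressed as inhibition relative to vehicle-only controls.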
# [12] = NCI Yeast Anticancer Drug Screen. Data for the mlh1 strain (AID 171);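 also: 0% = growth of vehicle-treated control cultures of the same strain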; conditions: S. cerevisiae mlh1 strain growth inhibition, stronger effect = higher value
# Outline: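 Test agents were incubated with yeast bearing a defined DNA damage repair or cell cycle control alteration; values are growth inhibition normalised to vehicle-treated cultures.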
# [13] = NCI Yeast Anticancer Drug Screen. Data for the sgs1 strain (AID 173);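 also: 0% = growth of vehicle-only control cultures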; conditions: S. cerevisiae sgs1 mutant, stronger effect = higher value
# Outline: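 Strain with an altered DNA repair or cell cycle pathway exposed to compound. Growth then measured. Value = inhibition versus vehicle control.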
# [14] = NCI Yeast Anticancer Drug Screen. Data for the mlh1 rad18 strain (AID 175); conditions: S. cerevisiae mlh1 rad18 strain growth inhibition, stronger effect = higher value
# Outline: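 A repair-deficient yeast strain is exposed to test compound, and growth is scored relative to vehicle-treated controls.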
# [15] = NCI Yeast Anticancer Drug Screen. Data for the rad18 strain (AID 177); conditions: S. cerevisiae rad18 mutant growth inhibition, stronger effect = higher value
# Outline: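 DNA-repair-defective yeast; compound treatment; growth inhibition scored against vehicle.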
# [16] = at 5.0 µM (retest, dose inferred, filed as 0.5)
# [17] = at 50.0 µM (retest, dose inferred, filed as 5.0)
smiles,measurement,setting,value
COc1ccc(SCc2cc(OC)ccc2OC)cc1,growth inhibition,[1]; at 1.2 µM,0%
same,growth inhibition,[1]; at 3.7 µM,2%
same,growth inhibition,[1]; at 11.0 µM,4%
same,growth inhibition,[1]; at 33.0 µM,3%
same,growth inhibition,[1]; at 100.0 µM,3%
same,growth inhibition,[2]; at 1.2 µM,-4%
same,growth inhibition,[2]; at 3.7 µM,-4%
same,growth inhibition,[2]; at 11.0 µM,-5%
same,growth inhibition,[2]; at 33.0 µM,-6%
same,growth inhibition,[2]; at 100.0 µM,-1%
same,growth inhibition,[3]; at 1.2 µM,15%
same,growth inhibition,[3]; at 3.7 µM,18%
same,growth inhibition,[3]; at 11.0 µM,27%
same,growth inhibition,[3]; at 33.0 µM,30%
same,growth inhibition,[3]; at 100.0 µM,18%
same,growth inhibition,[4]; at 1.2 µM,0%
same,growth inhibition,[4]; at 3.7 µM,1%
same,growth inhibition,[4]; [16],-8%
same,growth inhibition,[4]; at 11.0 µM,2%
same,growth inhibition,[4]; at 33.0 µM,2%
same,growth inhibition,[4]; [17],66%
same,growth inhibition,[4]; at 50.0 µM,60.5%
same,growth inhibition,[4]; at 100.0 µM,3%
same,growth inhibition,[5]; at 1.2 µM,-1%
same,growth inhibition,[5]; at 3.7 µM,-7%
same,growth inhibition,[5]; [16],-26%
same,growth inhibition,[5]; at 11.0 µM,-6%
same,growth inhibition,[5]; at 33.0 µM,-9%
same,growth inhibition,[5]; [17],14%
same,growth inhibition,[5]; at 50.0 µM,13.9%
same,growth inhibition,[5]; at 100.0 µM,-3%
same,growth inhibition,[6]; at 1.2 µM,0%
same,growth inhibition,[6]; at 3.7 µM,-2%
same,growth inhibition,[6]; at 11.0 µM,-3%
same,growth inhibition,[6]; at 33.0 µM,0%
same,growth inhibition,[6]; at 100.0 µM,2%
same,growth inhibition,[7]; [16],-27%
same,growth inhibition,[7]; [17],37%
same,growth inhibition,[7]; at 50.0 µM,67%
same,growth inhibition,[8]; at 1.2 µM,-4%
same,growth inhibition,[8]; at 3.7 µM,-9%
same,growth inhibition,[8]; at 11.0 µM,-6%
same,growth inhibition,[8]; at 33.0 µM,-8%
same,growth inhibition,[8]; at 100.0 µM,-2%
same,growth inhibition,[9]; [16],-25%
same,growth inhibition,[9]; [17],58%
same,growth inhibition,[9]; at 50.0 µM,20.1%
same,growth inhibition,[10]; at 1.2 µM,3%
same,growth inhibition,[10]; at 3.7 µM,13%
same,growth inhibition,[10]; [16],-17%
same,growth inhibition,[10]; at 11.0 µM,24%
same,growth inhibition,[10]; at 33.0 µM,21%
same,growth inhibition,[10]; [17],73% (active)
same,growth inhibition,[10]; at 50.0 µM,61.3%
same,growth inhibition,[10]; at 100.0 µM,14%
same,growth inhibition,[11]; at 1.2 µM,-2%
same,growth inhibition,[11]; at 3.7 µM,0%
same,growth inhibition,[11]; at 11.0 µM,-2%
same,growth inhibition,[11]; at 33.0 µM,0%
same,growth inhibition,[11]; at 100.0 µM,1%
same,growth inhibition,[12]; at 1.2 µM,-2%
same,growth inhibition,[12]; at 3.7 µM,-4%
same,growth inhibition,[12]; at 11.0 µM,0%
same,growth inhibition,[12]; at 33.0 µM,-4%
same,growth inhibition,[12]; at 100.0 µM,0%
same,growth inhibition,[13]; at 1.2 µM,-2%
same,growth inhibition,[13]; at 3.7 µM,-4%
same,growth inhibition,[13]; at 11.0 µM,-2%
same,growth inhibition,[13]; at 33.0 µM,-2%
same,growth inhibition,[13]; at 100.0 µM,0%
same,growth inhibition,[14]; [16],-16%
same,growth inhibition,[14]; [17],67%
same,growth inhibition,[14]; at 50.0 µM,21.3%
same,growth inhibition,[15]; at 1.2 µM,-5%
same,growth inhibition,[15]; at 3.7 µM,-5%
same,growth inhibition,[15]; at 11.0 µM,-3%
same,growth inhibition,[15]; at 33.0 µM,-16%
same,growth inhibition,[15]; at 100.0 µM,-1%
COc1cc(/C=C/c2sc3ccccc3[n+]2C)ccc1N(C)C,growth inhibition,[1]; at 1.2 µM,1%
same,growth inhibition,[1]; at 3.7 µM,-2%
same,growth inhibition,[1]; at 11.0 µM,0%
same,growth inhibition,[1]; at 33.0 µM,67%
same,growth inhibition,[1]; at 100.0 µM,93% (active)
same,growth inhibition,[2]; at 1.2 µM,0%
same,growth inhibition,[2]; at 3.7 µM,-1%
same,growth inhibition,[2]; at 11.0 µM,-1%
same,growth inhibition,[2]; at 33.0 µM,30%
same,growth inhibition,[2]; at 100.0 µM,97% (active)
same,growth inhibition,[3]; at 1.2 µM,-1%
same,growth inhibition,[3]; at 3.7 µM,4%
same,growth inhibition,[3]; at 11.0 µM,11%
same,growth inhibition,[3]; at 33.0 µM,31%
same,growth inhibition,[3]; at 100.0 µM,87% (active)
same,growth inhibition,[4]; at 1.2 µM,-4%
same,growth inhibition,[4]; at 3.7 µM,6%
same,growth inhibition,[4]; [16],3%
same,growth inhibition,[4]; at 11.0 µM,-18%
same,growth inhibition,[4]; at 33.0 µM,65%
same,growth inhibition,[4]; [17],4%
same,growth inhibition,[4]; at 50.0 µM,67.8%
same,growth inhibition,[4]; at 100.0 µM,96% (active)
same,growth inhibition,[5]; at 1.2 µM,0%
same,growth inhibition,[5]; at 3.7 µM,0%
same,growth inhibition,[5]; [16],3%
same,growth inhibition,[5]; at 11.0 µM,2%
same,growth inhibition,[5]; at 33.0 µM,69%
same,growth inhibition,[5]; [17],0%
same,growth inhibition,[5]; at 50.0 µM,61.1%
same,growth inhibition,[5]; at 100.0 µM,98% (active)
same,growth inhibition,[6]; at 1.2 µM,-4%
same,growth inhibition,[6]; at 3.7 µM,-7%
same,growth inhibition,[6]; at 11.0 µM,-2%
same,growth inhibition,[6]; at 33.0 µM,88% (active)
same,growth inhibition,[6]; at 100.0 µM,99% (active)
same,growth inhibition,[7]; [16],2%
same,growth inhibition,[7]; [17],7%
same,growth inhibition,[7]; at 50.0 µM,93.5% (active)
same,growth inhibition,[8]; at 1.2 µM,-5%
same,growth inhibition,[8]; at 3.7 µM,-2%
same,growth inhibition,[8]; at 11.0 µM,-2%
same,growth inhibition,[8]; at 33.0 µM,50%
same,growth inhibition,[8]; at 100.0 µM,96% (active)
same,growth inhibition,[9]; [16],-2%
same,growth inhibition,[9]; [17],-1%
same,growth inhibition,[9]; at 50.0 µM,33.6%
same,growth inhibition,[10]; at 1.2 µM,-2%
same,growth inhibition,[10]; at 3.7 µM,1%
same,growth inhibition,[10]; [16],3%
same,growth inhibition,[10]; at 11.0 µM,-2%
same,growth inhibition,[10]; at 33.0 µM,68%
same,growth inhibition,[10]; [17],85% (active)
same,growth inhibition,[10]; at 50.0 µM,64.5%
same,growth inhibition,[10]; at 100.0 µM,97% (active)
same,growth inhibition,[11]; at 1.2 µM,0%
same,growth inhibition,[11]; at 3.7 µM,-1%
same,growth inhibition,[11]; at 11.0 µM,-2%
same,growth inhibition,[11]; at 33.0 µM,62%
same,growth inhibition,[11]; at 100.0 µM,97% (active)
same,growth inhibition,[12]; at 1.2 µM,0%
same,growth inhibition,[12]; at 3.7 µM,-4%
same,growth inhibition,[12]; at 11.0 µM,-3%
same,growth inhibition,[12]; at 33.0 µM,71% (active)
same,growth inhibition,[12]; at 100.0 µM,98% (active)
same,growth inhibition,[13]; at 1.2 µM,0%
same,growth inhibition,[13]; at 3.7 µM,0%
same,growth inhibition,[13]; at 11.0 µM,-1%
same,growth inhibition,[13]; at 33.0 µM,82% (active)
same,growth inhibition,[13]; at 100.0 µM,97% (active)
same,growth inhibition,[14]; [16],-11%
same,growth inhibition,[14]; [17],-6%
same,growth inhibition,[14]; at 50.0 µM,92.5% (active)
same,growth inhibition,[15]; at 1.2 µM,2%
same,growth inhibition,[15]; at 3.7 µM,5%
same,growth inhibition,[15]; at 11.0 µM,2%
same,growth inhibition,[15]; at 33.0 µM,73% (active)
same,growth inhibition,[15]; at 100.0 µM,96% (active)
